Assay results: PubChem BioAssay (Tox21)
Inconclusive results are not listed. A call without a number means that no potency is given here. Values without a mark were called inactive. Activity calls are given as the source filed them. Calls come from the whole dose curve; as a rule, active = well fitted activation curve with a large enough effect in the repeat runs; inconclusive = weak or mixed curves; inactive = no such curve, though single readings can be large or run the other way.

Molecular target: Nuclear receptor subfamily 1 group I member 2 (Homo sapiens) (UniProt O75469)
Sequence (O75469 whole entry, looked up): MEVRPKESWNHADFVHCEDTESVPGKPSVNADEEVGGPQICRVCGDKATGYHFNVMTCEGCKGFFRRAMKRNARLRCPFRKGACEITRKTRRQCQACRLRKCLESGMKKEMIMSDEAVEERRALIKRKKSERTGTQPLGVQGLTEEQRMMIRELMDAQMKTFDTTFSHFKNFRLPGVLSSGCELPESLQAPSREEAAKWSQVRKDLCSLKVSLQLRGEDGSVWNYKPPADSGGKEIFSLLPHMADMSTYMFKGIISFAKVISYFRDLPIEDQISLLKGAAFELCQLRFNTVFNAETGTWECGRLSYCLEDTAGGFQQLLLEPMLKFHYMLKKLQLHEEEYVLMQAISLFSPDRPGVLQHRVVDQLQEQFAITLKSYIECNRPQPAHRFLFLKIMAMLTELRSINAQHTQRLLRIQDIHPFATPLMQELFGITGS
Assay: Human pregnane X receptor (PXR) small molecule agonists, qHTS assay (AID 1346982); note: nearly all actives have a fitted effect of over 35% in size
Details: PXR-Luc HepG2, CYP3A4 luciferase reporter, 24 h; series mostly up to 92.4 µM
Source text: National Center for Advancing Translational Sciences [NCATS]
NIH Chemical Genomics Center [NCGC]
U.S. Environmental Protection Agency [EPA]
National Institutes of Environmental Health Sciences [NIEHS]
National Toxicology Program [NTP]
The human pregnane X receptor (hPXR) regulates the expression of several drug metabolizing enzymes and induction of these proteins is a major mechanism for developing drug resistance in cancer. One such key enzyme catalyzing the drug metabolism is cytochrome P450 3A4 (CYP3A4). Changes in CYP3A4 expression affect drug metabolism, thereby reducing the therapeutic efficacy and altering toxicological response to a drug and which finally causes adverse drug interaction. To screen Tox21 libraries for compounds that activate hPXR-mediated CYP3A4 gene expression, PXR-Luc HepG2 cells were used.
PXR-Luc HepG2 cells were dispensed at 2,000 per well in 5uL of assay medium containing 5% charcoal-stripped FBS into white solid bottom 1536-well plates (Corning Life Sciences, Corning, NY) using a Multidrop Combi (Thermo Scientific, Waltham, MA) dispenser. The assay plates were incubated at 37 C and 5% CO2 for 5hr, and then 23nL of compounds dissolved in DMSO and positive control were transferred using a Pintool station (Wako, San Diego, CA). The assay plates were incubated at 37C and 5% CO2 for 24hr. For luciferase read, 4uL of ONE-Glo reagent (Promega Corporation, Madison, WI) was added to each well of the assay plates using Flying Reagent Dispenser (FRD, Aurora Discovery, San Diego, CA) and incubated the assay plates at room temperature for 30min. The luminescence signal was quantified using a ViewLux plate reader (Perkin Elmer, Shelton, CT).
Potency is the fitted concentration of half-maximal effect.

Row | SMILES | Potency | activation
1 | COc1ccc(CCC(=O)c2c(O)cc(O[C@@H]3O[C@H](CO)[C@@H](O)[C@H](O)[C@H]3O[C@@H]3O[C@@H](C)[C@H](O)[C@@H](O)[C@H]3O)cc2O)cc1O | inactive | 
2 | CC(C)OCC1CO1 (stereo not given) | inactive | 
3 | CC(CCc1ccc2c(c1)OCO2)NN (stereo not given) | inactive | 
4 | Cc1cc(C(=C2C=CC(=Nc3ccc(S(=O)(=O)O)cc3S(=O)(=O)O)C=C2)c2ccc(Nc3ccc(S(=O)(=O)O)cc3)cc2)ccc1N | inactive | 
5 | CC(C)(C)C(=O)O | inactive | 
6 | CCc1nn(CCCN2CCN(c3cccc(Cl)c3)CC2)c(=O)n1CCOc1ccccc1 | 3.76 µM (active) | 
7 | O=C(O)c1c(O)c(-c2ccccc2)nc2ccccc12 | inactive | 
8 | CCOC(=N)CC(=O)OCC | inactive | 
9 | O=C(N/N=C/c1ccc([N+](=O)[O-])o1)c1ccc(O)cc1 | inactive | 
10 | CC1CN(c2cc3c(cc2F)c(=O)c(C(=O)O)cn3-c2ccc(F)cc2F)CCN1 (stereo not given) |  | -2.46% [at 8.39 µM]
11 | COC(=O)CC(=O)C(C)(C)C | inactive | 
12 | Nc1ccc(S(=O)(=O)O)c(N)c1 | inactive | 
13 | OCCSc1ccccc1 | inactive | 
14 | C=CC(=O)NCOCC(C)C | inactive | 
15 | CCCCN(CCCC)C(=S)SSC(=S)N(CCCC)CCCC | 30.3 µM (active) | 
16 | N#C/C(=C1\SCC(c2ccccc2Cl)S1)n1ccnc1 (stereo not given) | 26.6 µM (active) | 
17 | O=C(O)C(Cc1cc(I)c(O)c(I)c1)c1ccccc1 (stereo not given) | inactive | 
18 | CCCCC(CC)COC(=O)COc1ccc(Cl)cc1C (stereo not given) | inactive | 
19 | Nc1nc(Cl)nc2c1ncn2[C@@H]1O[C@H](CO)[C@@H](O)[C@@H]1F | 0.531 µM (active) | 
20 | CC[C@@H]([C@H](C)O)n1ncn(-c2ccc(N3CCN(c4ccc(OC[C@@H]5CO[C@@](Cn6cncn6)(c6ccc(F)cc6F)C5)cc4)CC3)cc2)c1=O | 10.6 µM (active) | 

Row | SMILES | Potency | activation
21 | Cc1ccc(S(=O)(=O)NC2CCCCC2)cc1 | 27.1 µM (active) | 
22 | O=C(/C=C/c1ccccc1)OCCCc1ccccc1 | inactive | 
23 | CCCCCCCC/C=C\CCCCCCCC(=O)OC | inactive | 
24 | CN(C(=O)C(Cl)Cl)c1ccc(OC(=O)c2ccco2)cc1 | inactive | 
25 | CC(C)(C)CC(C)(C)c1ccc(OCCO)cc1 | 15.3 µM (active) | 
26 | Cc1occc1C(=O)Nc1ccc(C(=O)N2CCC(F)(F)/C(=C\C(=O)N3CCC(N4CCCCC4)CC3)c3ccccc32)cc1 | 19.1 µM (active) | 
27 | C[N+](C)(C)CCOC(N)=O | inactive | 
28 | C/C=C(\C)C(=O)OCCC(C)CCC=C(C)C (stereo not given) | inactive | 
29 | CCCCCCOC(=O)C(C)C | inactive | 
30 | CC(=O)Nc1ccccc1C | inactive | 
31 | Cc1ccc(/C=N/n2c(-c3ccccc3)csc2=S)cc1 | 23.7 µM (active) | 
32 | CC(C)(CCl)c1ccccc1 | inactive | 
33 | CNC(=O)N(c1ccccc1)c1ccccc1 | 48.8 µM (active) | 
34 | CCCC1C(CC)=CC(CC)=CN1c1ccccc1 (stereo not given) | 24.3 µM (active) | 
35 | CCCCCCCCCCCC(=O)[O][Sn]([CH2]CCC)([CH2]CCC)[O]C(=O)CCCCCCCCCCC | inactive | 
36 | CCCCCCCCCCCC[N+](C)(C)CCCS(=O)(=O)[O-] | inactive | 
37 | CC(C)=CC=O | inactive | 
38 | C=CCCCCCCCCCCCCCCCC |  | -1.52% [at 8.39 µM]
39 | Oc1cc(O)c(Cl)cc1Cl | inactive | 
40 | CCCCC(CC)C(=O)OCCOCCOCCOCCOC(=O)C(CC)CCCC (stereo not given) | 48.6 µM (active) | 
